# Experimental data taken from PubChem BioAssay (EPA / NIEHS).
# Inconclusive results are not listed. Active and inactive are the calls of the source. How the source made its calls: active means hit-call score of the fitted dose curve at least 0.9, where 1 is the maximum; inconclusive means response in the unintended direction; inactive means score below 0.9.
# Experiment: ACEA_AR_antagonist_AUC_viability: ACEA Biosciences xCELLigence Real-Time Cell Analysis on Androgen Receptor Antagonism for Viability (AID 2283776);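 further: area under impedance growth curve at 80 h after dosing as viability; hits lower the growth signal relative to DMSO meaning cytotoxicity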
# Description: ACEA_AR_antagonist is a cell-based, single-readout assay that uses 22Rv1, a human prostate cancer cell line, with measurements taken at 80 hours after chemical dosing in a 384-well plate, although TO5 and TO6 (mc0.srcf) used a 96-well plate. Differences in plate size can be ignored given data normalization.ACEA_AR_80hr is one of two assay component(s) measured or calculated from the […] assay. It is designed to make measurements of real-time cell-growth kinetics, a form of growth reporter, as detected with electrical impedance signals by Real-Time Cell Electrode Sensor (RT-CES) technology.Data from the assay component ACEA_AR_antagonist_AUC_viability was analyzed in the positive analysis fitting direction relative to DMSO as the negative control and baseline of activity. Using a type of growth reporter, loss-of-signal activity can be used to understand changes in the viability. Furthermore, this assay endpoint can be referred to as a secondary readout, because this assay has produced multiple assay endpoints where this one serves a viability function. To generalize the intended target to other relatable targets, this assay endpoint is annotated to the cell cycle intended target family, where the subfamily is cytotoxicity.
# The xCELLigence system Multi-E-Plate stations were used to measure the time-dependent response to chemicals. Each compound was tested in an eight-point, 1:4 serial dilution series starting at a maximum final concentration of 100 uM. A maximum starting concentration of 0.5% DMSO was present in the 100 uM chemical samples and was diluted along with the test article dilution series. The screen was performed in biological duplicate using two separate, 96-well, E-Plates 96 for each dilution series (n = 2). Positive controls (MG132 and testosterone) and a negative control (assay media) were tested in quadruplicate on each testing plate. Then, 0.5% and 0.125% DMSO were tested in duplicates in each plate to serve as solvent controls for the 2 highest concentrations of testing compounds: 100 uM and 25 uM. Reference compounds were tested with 8 concentrations with 1:5 serial dilutions. All screening was carried out by ACEA Biosciences, Inc. (San Diego, CA). 22Rv1 cells purchased from ATCC were maintained in media supplemented with 10% fetal bovine serum (FBS). Before screening, 22Rv1 cells were preconditioned in assay medium. Cells were then detached and seeded in E-Plates 96 in assay medium. After overnight monitoring of growth once every hour, compounds were added to […] cells and remained in the medium until the end of the experiment. Cellular responses were then recorded once every 5 min for the first 5 h, and once every hour for an additional 100 h.
SMILES,AC50,outcome
C=CCOC(Cn1ccnc1)c1ccc(Cl)cc1Cl (stereo not given),41.6 µM (active),–
CCCN(CCC)c1c([N+](=O)[O-])cc(C(F)(F)F)c(N)c1[N+](=O)[O-],35 µM (active),–
CCOC(=O)c1ccc(O)cc1,–,inactive
CC(=O)S[C@@H]1CC2=CC(=O)CC[C@]2(C)[C@H]2CC[C@@]3(C)[C@@H](CC[C@@]34CCC(=O)O4)[C@H]12,35.4 µM (active),–
CCC(C)OC(=O)N1CCCCC1CCO (stereo not given),–,inactive
CCN(Cc1c(F)cccc1Cl)c1c([N+](=O)[O-])cc(C(F)(F)F)cc1[N+](=O)[O-],25 µM (active),–
CCCCOC(=O)C(C)Oc1ccc(Oc2ccc(C(F)(F)F)cn2)cc1 (stereo not given),50 µM (active),–
O=C(O)c1ccccc1,–,inactive
C[C@]12C[C@H](O)[C@H]3[C@@H](CCC4=CC(=O)CC[C@@]43C)[C@@H]1CC[C@@H]2C(=O)CO,–,inactive
O=C(O)C1(C(=O)Nc2ccc(Cl)cc2Cl)CC1,50 µM (active),–
CC1(C)C(C=C(Cl)Cl)C1C(=O)OCc1cccc(Oc2ccccc2)c1 (stereo not given),34.2 µM (active),–
COC(=O)CSc1cc(N=c2sc(=O)n3n2CCCC3)c(F)cc1Cl,–,inactive
CCN(CC)C(=O)c1cccc(C)c1,–,inactive
COC(=O)c1ccccc1C(=O)O,–,inactive
CC(=O)[C@H]1CC[C@H]2[C@@H]3CCC4=CC(=O)CC[C@]4(C)[C@H]3CC[C@]12C,–,inactive
C#CCOC(=O)[C@@H](C)Oc1ccc(Oc2ncc(Cl)cc2F)cc1,23.1 µM (active),–
CCCCC(CC)COC(=O)c1ccccc1C(=O)O (stereo not given),–,inactive
COCCO,–,inactive
CCOC(=O)NCCOc1ccc(Oc2ccccc2)cc1,27.2 µM (active),–
CCCOC(=O)c1ccc(C(=O)OCCC)nc1,–,inactive

SMILES,AC50,outcome
CCOC(=O)C(C)Oc1ccc(Oc2cnc3cc(Cl)ccc3n2)cc1 (stereo not given),–,inactive
Oc1ccc(C(c2ccc(O)cc2)C(Cl)(Cl)Cl)cc1,17 µM (active),–
c1ccc(Nc2ccccc2)cc1,–,inactive
CSC(=O)c1cccc2nnsc12,–,inactive
O=C(c1ccc(O)cc1O)c1ccc(O)cc1O,–,inactive
OB(O)O,–,inactive
Cc1nn(C)c(Oc2ccccc2)c1C=NOCc1ccc(C(=O)OC(C)(C)C)cc1,13.8 µM (active),–
c1ccc2[nH]c(-c3cscn3)nc2c1,34.5 µM (active),–
CCCCCCC(C)OC(=O)COc1nc(F)c(Cl)c(N)c1Cl (stereo not given),17.8 µM (active),–
C[C@]12CC[C@@H]3c4ccc(O)cc4C[C@@H](CCCCCCCCCS(=O)CCCC(F)(F)C(F)(F)F)[C@H]3[C@@H]1CC[C@@H]2O (stereo not given in full),8.37 µM (active),–
CCCOC(=O)NCCCN(C)C,–,inactive
CN(C)C(=O)Nc1ccc(Cl)c(Cl)c1,50 µM (active),–
CC(C)(C)[C@@H](O)[C@@H](Cc1ccc(Cl)cc1)n1cncn1,24.1 µM (active),–
CCOC(=O)COc1cc(-n2ncc(C(F)(F)F)c(C)c2=O)c(F)cc1Cl,–,inactive
CCCCCOC(=O)COc1cc(N2C(=O)C3=C(CCCC3)C2=O)c(F)cc1Cl,77.8 µM (active),–
COC(=O)c1ccc(I)cc1S(=O)(=O)NC(=O)Nc1nc(C)nc(OC)n1,–,inactive
O=C(Nc1ccc([N+](=O)[O-])cc1Cl)c1cc(Cl)ccc1O,0.821 µM (active),–
O=C(c1ccccc1)C1CCCCC1,–,inactive
COc1c(Cl)ccc(Cl)c1C(=O)O,–,inactive
CCNc1nc(N)nc(Cl)n1,–,inactive
